Results taken from PubChem BioAssay (EPA / NIEHS).
Where a structure was tested more than once in an assay, its records may differ in their call. Activity calls are given as the source filed them. Rule for the calls: active = hit-call score of the fitted dose curve at least 0.9, where 1 is the maximum; inactive = score below 0.9.

read-out: Vascular cell adhesion molecule 1 (VCAM1), VCAM1 (gene 7412); assay: BSK_BF4T_VCAM1: BioMAP Diversity Plus: BF4T Assay for Vascular cell adhesion molecule 1 (VCAM1) Biomarker Activity (AID 2284249); settings: primary human bronchial epithelial cells with fibroblasts
Protocol: BSK_BF4T is a cell-based, multiplexed-readout assay that uses bronchial epithelial cells and dermal fibroblasts, a human vascular primary cell, with measurements taken at 24 hours after chemical dosing in a microplate: 96-well plate.BSK_BF4T_VCAM1 is an assay component measured in the BSK_BF4T assay. It measures VCAM-1 antibody related to regulation of gene expression using ELISA technology.Data from the assay component BSK_BF4T_VCAM1 was analyzed at the endpoint, BSK_BF4T_VCAM1, in the positive analysis fitting direction relative to DMSO as the negative control and baseline of activity. Using a type of binding reporter, gain or loss-of-signal activity can be used to understand protein changes. To generalize the intended target to other relatable targets, this assay endpoint is annotated to the 'cell adhesion molecules' intended target family, where the subfamily is 'Immunoglobulin CAM'.
The levels of cell surface (or secreted, indicated by the prefix "s") biomarker endpoints were measured by ELISA. Overt cytotoxicity to cells in confluent adherent cultures (all systems other than the BT system) was assessed by measuring total protein levels using sulforhodamine B (SRB) staining in parallel cultures at the time of biomarker measurements, indicated as SRB endpoints. For proliferation assays for adherent cell types, individual cell types are cultured at sub-confluence and relative cell numbers quantified by SRB staining at time points optimized for each system (48 h: 3C and CASM3C systems; 72 h: BT and HDF3CGF systems; 96 h: SAg system). SRB was performed by staining cells with 0.1% SRB after fixation with 10% TCA and reading wells at 560 nm.Viability and proliferation of PBMC (T cells) was quantified by Alamar Blue reduction for the SAg and BT systems. For PBMC viability (referred to as PBMC Cytotoxicity within the assay endpoint names), cells were plated (75,000/well in a 96-well plate) and then chemical samples added for 1 h before addition of activators, SEB and TSST-1 (20 ng/mL final concentration each). Cells were incubated for 90 h. Then, Alamar Blue (20 uL/well) (Invitrogen, Cat DAL1100) was added for 6 h, and the plates were read with a fluorescence microplate reader at 546/580 nm (excitation/emission). For PBMC proliferation, cells were plated and activated as above but incubated for only 16 h prior to addition of Alamar Blue. Plates were read after 6 h.

Q: For `OCC(F)(F)OC(F)(F)C(F)(F)OC(F)(F)C(F)(F)OC(F)(F)CO`, which outcome is on record?
A: Its outcome is “inactive”.

Q: For `OCC(F)(F)OC(F)(F)C(F)(F)OC(F)(F)C(F)(F)OC(F)(F)F`, which outcome is on record?
A: The outcome was “inactive”.

Q: How did the outcome turn out when `NC(=O)C(F)(F)C(F)(F)F` was run?
A: The outcome was “inactive”.

Q: With `OCC(F)(F)OC(F)(F)C(F)(F)OC(F)(F)CO` as the compound, how does the outcome read?
A: The outcome was “inactive”.

Q: For `O=C(O)C(F)(OC(F)(F)C(F)(F)C(F)(F)F)C(F)(F)F` (stereo not given), which outcome is on record?
A: Its outcome is “inactive”.

Q: Which outcome does the source give for `COC(=O)C(F)(F)C(F)(F)OC(F)(C(F)(F)F)C(F)(F)OC(F)=C(F)F` (stereo not given) here?
A: The outcome was “inactive”.

Q: For `O=C(O)C=CC(F)(C(F)(F)F)C(F)(F)F`, which outcome is on record?
A: The outcome was “inactive”.

Q: How did the outcome turn out when `O=C(O)C(F)(F)OC(F)(F)C(F)(F)OC(F)(F)C(=O)O` was run?
A: Its outcome is “inactive”.

Q: How did the outcome turn out when `CC(O)C(F)(F)C(F)(F)F` (stereo not given) was run?
A: The outcome was “inactive”.

Q: Which outcome does the source give for `O=C(O)C(F)(F)OC(F)(F)C(F)(F)OC(F)(F)F` here?
A: The outcome was “inactive”.

Q: With `O=S(=O)(F)C(F)(F)C(F)(F)C(F)(F)C(F)(F)C(F)(F)C(F)(F)C(F)(F)C(F)(F)F` as the compound, how does the outcome read?
A: The outcome was “inactive”.

Q: What does the source list for `C=CC(=O)OCC(F)(F)C(F)F`?
A: outcome: inactive; AC50: 30 µM (active)

Q: Which outcome does the source give for `O=C(O)C(F)(F)C(F)(F)C(=O)O` here?
A: The outcome was “inactive”.

Q: Which outcome does the source give for `FC(F)(F)C(F)(C(F)(F)F)C(F)(F)C(F)(F)CC1CO1` (stereo not given) here?
A: Its outcome is “inactive”.
